TDP1 cell CPT: qHTS for Inhibitors of human tyrosyl-DNA phosphodiesterase 1 (TDP1): qHTS in cells in presence of CPT; chicken DT40 Tdp1-/-;hTDP1 cells + 20 nM CPT, ATP luminescence, 48 h; Potency, µM (series often up to 46.2 µM), without a hit: at the highest dose activity change, negative = growth inhibition, actives largely listed as inhibitors; 420,000 tested, 12% active; AID 686979, 2013; further: potency means the concentration at half of the fitted maximal effect; nearly all actives have a fitted effect of over 55% in size
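Chicken DT40 Tdp1-/- cells stably complemented with human TDP1 were seeded at 400 cells/well in medium containing 20 nM camptothecin, exposed to pin-transferred compounds, and grown at 37 °C for at least 48 hr. Viability was read as ATP luminescence.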
HT1080NT lethal: qHTS for induction of synthetic lethality in tumor cells producing 2HG: qHTS for the HT-1080-NT fibrosarcoma cell line; HT-1080-NT fibrosarcoma viability, CellTiter-Glo ATP luminescence, 48 h; Potency, µM (top dose mostly 46.1 µM), without a hit: at the top dose activity, negative = less viability, usual class: cytotoxic; 360,000 tested, 1.6% active;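 further: NT is the 2HG producing partner of a matched IDH1 knockdown line; potency means the concentration at half of the fitted maximal effect; 0% = DMSO-treated cells and -100% = media-only wells without cells; nearly all actives have a fitted effect of over 55% in size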
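Toxicity toward the 2HG-producing NT line was scored as %Activity, normalised to DMSO and no-cell wells, from CellTiter-Glo luminescence after 48 hours' treatment.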
TDP1 cell noCPT: qHTS for Inhibitors of human tyrosyl-DNA phosphodiesterase 1 (TDP1): qHTS in cells in absence of CPT | DT40 Tdp1-/- hTDP1 cells, no CPT, ATP luminescence, 48 h | Potency, µM (doses to about 46.2 µM), for inactives: at the highest dose activity change, negative = growth inhibition, actives largely listed as inhibitors | AID 686978, 2013 | 420,000 tested, 15% active; further: potency means the concentration at half of the fitted maximal effect; nearly all actives have a fitted effect of over 55% in size
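Growth kinetics read by CellTiter-Glo luminescence after ≥48 hr at 37 °C. Cells: DT40 Tdp1-/- stably carrying human TDP1, 400 per well, compound exposure in the absence of CPT (DMSO vehicle).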
IL1B secr inh: qHTS for Inhibitors of Inflammasome Signaling: IL-1-beta AlphaLISA Primary Screen; THP-1 LPS/ATP IL-1B secretion, AlphaLISA, 16 h; hits give low values; activity change, % at 57.5 µM; 360,000 tested, 4.7% active; in the data active means activity change below about -50%; inconclusive means mostly about -30% to -49%
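THP-1 cells pretreated 1 hr with compounds (up to 57.5 uM final), then stimulated with LPS (250 ng/mL final) plus ATP (1.25 mM final); secreted IL-1B measured by AlphaLISA after 16 hr, decreased signal indicating inhibition.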
HT1080 IDH1KD tx: qHTS for induction of synthetic lethality in tumor cells producing 2HG: qHTS for the HT-1080-IDH1KD cell line; HT-1080 IDH1 knockdown viability, ATP luminescence, 48 h; Potency, µM (titrated, usually from 46.1 µM), without a hit: top-dose activity, negative = toxicity, usual class: cytotoxic; 360,000 tested, 2% active;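 further: potency means the concentration at half of the fitted maximal effect; 0% = DMSO wells and -100% = cell-free medium wells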
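Using the IDH1-knockdown HT-1080 line run in the same batch and compound series as the NT line, viability after 48 h at 37 °C was determined by CellTiter-Glo luminescence and expressed as % activity.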
uPA generation: qHTS for Inhibitors of Cell Surface uPA Generation | Potency, µM (titrated, usually from 38.3 µM), for inactives: at the top dose activity change, negative = inhibition, actives largely listed as inhibitors | cell surface uPA generation assay, qHTS | 330,000 tested, 0.31% active; active means well fitted inhibition curve with a large enough effect; inconclusive means small, poorly fitted or top-dose-only effect; inactive means no such curve, though single readings can be large or run the other way; tested in mouse RAW 264.7 cells; further: potency means the concentration at half of the fitted maximal effect; nearly all actives have a fitted effect of over 55% in size
The depositor's hits bear a star; ? = inconclusive; nt = not tested or not shown; [ ] = another dose, or the depositor's remark. This is a sample that favours compounds with a hit; in the whole collection about 19% have one here. Unless noted, the call rests on the fitted dose curve; in most records, active means well fitted curve in the direction sought with a large enough effect; inconclusive means small, poorly fitted or top-dose-only effect, or another doubt; inactive means no such curve, though single readings can be large; an effect the other way counts as inactive or inconclusive. Unless noted, on the % scale 0 is the no-effect control and ±100 the full control effect.

SMILES | TDP1 cell CPT | HT1080NT lethal | TDP1 cell noCPT | IL1B secr inh | HT1080 IDH1KD tx | uPA generation
CCc1ccc(C(O)c2ncc(-c3cccc4ccccc34)[nH]2)cc1 (stereo not drawn) | ? | ? | 16.4µM* | -14.3 | ? | nt
COc1ccccc1OC(C)C(=O)Nc1ccc(-c2nc3ccccc3s2)cc1 (stereo not drawn) | -25.6% | nt | ? | nt | nt | nt
COc1cccc(O)c1CN1CCC(n2nccc2NC(=O)c2ccc3c(c2)OCO3)CC1 | 0.0% | -0.8% | 3.5% | -1.0 | -11.5% | 0.5%
CCOC(=O)c1sc2ncn(CC(=O)Nc3ccc(OCC)cc3)c(=O)c2c1C | 2.2% | nt | -1.6% | nt | nt | nt
CCOCCCNC(=O)CCN1C(=O)c2ccccc2Sc2ncccc21 | -9.2% | 7.2% | -9.3% | 6.6 | 26.9% | -0.8%
Cc1ccc2oc(=O)cc(CN3CCN(Cc4ccccc4)CC3)c2c1 | -21.8% | -1.9% | -9.2% | 22.7 | -4.3% | -9.0%
Cn1nccc1C(=O)Nc1ccn(C23CC4CC(CC(C4)C2)C3)n1 | 20.6µM* | -4.8% | 14.6µM* | -12.1 | -16.9% | -2.7%
CC(=O)c1c(C)oc2ccc(N(C(=O)Oc3ccccc3)S(=O)(=O)c3ccc(C(C)(C)C)cc3)cc12 | 5.17µM* | nt | 9.2µM* | nt | nt | nt
Cc1ccc(S(=O)(=O)N2CCOCC2)cc1NC(=O)CNCC1CCCCC1 | ? | 0.0% | ? | -10.6 | 2.5% | -6.0%
COc1ccc(S(=O)(=O)Nc2ccc3oc(C)c(C(=O)O)c3c2)cc1 | 4.3% | -0.6% | -0.6% | 10.4 | -2.3% | -3.9%
CCC(=O)N1CCN(c2ccc(NC(=O)c3ccc([N+](=O)[O-])o3)cc2)CC1 | 4.61µM* | 6.51µM* | 20.6µM* | -102.6* | 5.17µM* | -15.3%
CC1(Oc2ccc3ccccc3c2)CCN(Cc2ccc(OC(F)(F)F)cc2)C1 (stereo not drawn) | -24.6% | 17.2% | -23.9% | 0.0 | 16.4% | nt
Cc1cc2oc(=O)cc(CN(C)Cc3cccc(F)c3)c2cc1C | ? | 3.1% | -6.7% | 4.6 | 8.5% | -1.8%
CC1CC(C)CN(S(=O)(=O)c2ccc3oc(=O)ccc3c2)C1 (stereo not drawn) | -22.8% | -1.4% | -3.6% | 0.0 | -1.0% | -0.8%
COc1ccc2c(c1)c1nnc(SC)nc1n2Cc1ccccc1 | 10µM* | 5.0% | 11.2µM* | nt | 10.3% | nt
COc1ccccc1N1CCN(CCCNC(=O)c2cnn(-c3cccc(Cl)c3)c2C2CCN(C(=O)OC(C)(C)C)CC2)CC1 | 9.2µM* | nt | 7.31µM* | nt | nt | nt
CCCCCCC(=O)N/N=C1\CCCc2ccccc21 | -4.9% | -3.9% | -13.8% | 14.1 | -0.1% | 8.5%
O=C(CCN1C(=O)S/C(=C/c2ccc(Cl)cc2)C1=O)N1CCOCC1 | 11.6µM* | 0.0% | 16.4µM* | 13.0 | 6.9% | 0.9%
Cc1ccc(S(=O)(=O)N2C[C@H]3n4c(=O)ccc(=O)n4C[C@H](OC(=O)NCc4ccccc4)[C@@]3(O)C2)cc1 | ? | ? | 25.9µM* | 0.0 | ? | nt
Cc1ccc(CNCC(=O)Nc2ccc(N3CCOCC3)cc2)cc1 | 0.1% | 1.2% | -14.8% | -1.3 | -3.2% | -4.9%
Cn1c(=O)c2c(ncn2CC(=O)N/N=C/C=C/c2ccccc2)n(C)c1=O | -7.1% | 12.1% | -4.4% | 0.0 | 14.4% | -8.6%
Cc1cccc(C)c1OCc1nc2ccccc2c(=O)n1/N=C/c1c[nH]c2ccccc12 | 20.6µM* | -23.4% | ? | -11.2 | ? | -6.3%
CC(C)CNc1ncnc2c1ncn2[C@H]1CN(C2CCCC2)C[C@@H](CO)O1 | -23.2% | 13.0% | ? | 13.3 | 28.2% | nt
COc1ccc(CNC(=O)C/C(C)=N/NC(=O)c2ccc(OC)cc2OC)cc1 | 3.1% | -4.9% | -3.7% | -55.3* | 3.4% | -3.2%
O=C(CC(c1cccs1)N1Cc2ccccc2C1=O)Nc1ccccc1F (stereo not drawn) | ? | nt | 20.6µM* | nt | nt | nt
SMILES | TDP1 cell CPT | HT1080NT lethal | TDP1 cell noCPT | IL1B secr inh | HT1080 IDH1KD tx | uPA generation
Cc1ccc(C)c(NC(=O)n2ncc3cc(Cl)ccc32)c1 | -10.2% | nt | -29.1% | nt | nt | nt
COc1cccc(C2CC(=O)Nc3cc4c(cc32)OCCO4)c1OC (stereo not drawn) | 20.6µM* | nt | 18.4µM* | nt | nt | nt
C=C(C)Cn1c2ccc(NC(=O)NCCc3ccccc3)cc2c(=O)n1C | -13.3% | 7.9% | -15.3% | -3.3 | 9.2% | nt
Cc1ccc(S(=O)(=O)NCC2NCCc3ccccc32)cc1 (stereo not drawn) | -9.1% | 13.1% | 23.1µM* | -1.3 | 7.9% | -3.2%
COc1ccc(CCNC(=O)c2cnn(-c3nccc(-c4ccco4)n3)c2C)cc1 | 18.1%[9.04 µM] | nt | -21.0% | nt | nt | nt
Cc1ccc(C(=O)NNC(=O)c2n[nH]c(=O)c3ccccc23)cc1C | -3.9% | 21.0% | -14.2% | -3.1 | 10.9% | 0.4%
Cn1nc(C(=O)NCCN2Cc3ccccc3OC(c3ccsc3)C2)c2ccccc2c1=O (stereo not drawn) | -13.4%[9.04 µM] | nt | -9.3% | nt | nt | nt
Cc1ccc(S(=O)(=O)N2CCC(c3ccncc3)CC2)c(C)c1 | 20.6µM* | nt | 10.3µM* | nt | nt | nt
O=C(/C=C\NCC(=O)c1ccccc1)c1ccc2ccccc2c1 | -28.8% | 0.2% | ? | -53.9* | 10.8% | -8.0%
COc1ccc(S(=O)(=O)N2CCOCC2)cc1C(=O)NC1CCCCCC1 | -11.2% | 13.5% | ? | -7.6 | -0.1% | 6.5%
CC(=O)Cn1c(N2CCC(Cc3ccccc3)CC2)nc2c1c(=O)[nH]c(=O)n2C | ? | 7.9% | 16.4µM* | 16.1 | 10.9% | -4.2%
COc1ccc(CC(C)Nc2ccccc2F)cc1 (stereo not drawn) | -6.7% | -0.2% | -23.6% | -4.8 | -1.9% | 2.4%
NC(=O)CC(NC(=O)c1ccc(Br)cc1)c1ccc(N2CCC(Br)CC2)c([N+](=O)[O-])c1 (stereo not drawn) | 18.4µM* | -12.3% | 11.6µM* | -25.5 | -13.8% | ?
CC(=O)CCc1ccc(OCC(=O)Nc2cccc(S(=O)(=O)N(C)c3ccccc3)c2)cc1 | -7.6% | -20.3% | ? | -7.6 | -6.0% | -7.4%
C(=Nc1ccc2ccccc2n1)c1cccnc1 | ? | nt | -11.2% | nt | nt | nt
CCn1c(=O)n(CC)c2cc(S(=O)(=O)N3CCc4ccccc43)ccc21 | 13µM* | 10µM* | 18.4µM* | -8.9 | ? | -23.2%

Screening data deposited in PubChem BioAssay by National Center for Advancing Translational Sciences (NCATS).
